Compound activity: PubChem BioAssay, several laboratories
Compounds with a hit are over-represented: about 2.6% of the library has one in this group of screens.
NR2F2 inh: NR2F2 transcriptional activity inhibitors, primary screen, cell-based, luciferase reporter, HEK293T, luminescence. 0.7% of 370,000 active. inhibition, % at 8.6 µM. COUP transcription factor 2 (Homo sapiens), P24468. HEK293T NGFI-A luciferase reporter;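 active = inhibition above a per-plate cutoff, mean inhibition of test wells between control levels plus 3 SD, cut at about 38% in these data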;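 note: cells cotransfected with COUP-TFII expression vector driving the NGFI-A reporter; 0% = median of COUP-TF2 test wells and 100% = reporter-only cells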
Target sequence (P24468 whole entry, looked up): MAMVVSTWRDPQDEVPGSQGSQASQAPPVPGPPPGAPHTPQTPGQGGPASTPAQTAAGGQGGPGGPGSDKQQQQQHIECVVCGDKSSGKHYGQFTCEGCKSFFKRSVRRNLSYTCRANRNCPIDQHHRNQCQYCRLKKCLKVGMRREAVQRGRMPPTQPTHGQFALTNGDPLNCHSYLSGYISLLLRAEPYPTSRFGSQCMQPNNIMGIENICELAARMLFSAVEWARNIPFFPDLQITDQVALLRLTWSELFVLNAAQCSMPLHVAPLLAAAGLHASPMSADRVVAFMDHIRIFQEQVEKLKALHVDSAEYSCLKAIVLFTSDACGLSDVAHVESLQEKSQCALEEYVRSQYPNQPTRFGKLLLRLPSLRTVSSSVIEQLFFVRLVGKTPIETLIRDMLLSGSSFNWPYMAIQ
Cardio protect: cardioprotection against H2O2-induced cell death, primary screen, uHTS, H9c2 cells, ATPLite luminescence; H9c2 cardiomyocytes, H2O2 injury protection, 2 h; protection from H2O2 cell death, % at 20 µM; 0.63% of 360,000 active; AID 588492, 2011;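 active = compounds giving at least 50% protection of heart cells from peroxide-induced death in the single-dose screen, raw or plate-pattern-corrected value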;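 note: 0% = DMSO wells with peroxide and 100% = DMSO wells without peroxide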
TAG inh: inhibitors of triacylglycerol accumulation, primary screen, cell-based, uHTS, fluorescence, H9c2; inhibition, % at 12.5 µM; H9c2 cells, Nile Red lipid (TAG) fluorescence; cells loaded with 200 µM oleic acid; 0.66% of 230,000 active;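 active = pattern-corrected inhibition of lipid staining of at least 50% with the nuclear-stain viability signal not falling by more than 50%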;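 note: 0% = DMSO wells and 100% = triacsin C control wells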
Jurkat NFkB inh: inhibitors of induced NF-kB luciferase reporter, primary screen, TCR NF-kB activation inhibitor project, cell-based, luminescence, uHTS | Jurkat, PMA/ionomycin-induced NF-kB luciferase reporter | inhibition, % at 4 µM | 0.53% of 330,000 active; in the data active = inhibition above about 50%
697 NFkB inh: inhibitors of PMA/ionomycin-induced NF-kB reporter, 697 cells, primary screen, B-cell NF-kB inhibitor project, cell-based, luminescence, uHTS; inhibition, % at 4 µM; 0.33% of 330,000 active; 697 B-cell NF-kB luciferase reporter, 16 h; in the data active = inhibition above about 35%
Gli-Sufu antag: Gli-Sufu pathway antagonists, primary screen, luciferase luminescence, Sufu-KO-LIGHT cells, uHTS | inhibition, % at 5 µM | AID 588413, 2011 | Sufu-KO-LIGHT fibroblasts, Gli luciferase reporter luminescence | 0.74% of 340,000 active;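 active = inhibition above about 55%, limit read from the data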;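 note: 0% = DMSO-treated cells and 100% = wells with medium but no cells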
Gli-Sufu confirm: Gli-SUFU pathway antagonists, confirmation, single concentration, luciferase luminescence, Sufu-KO-LIGHT cells. shares compounds with Gli-Sufu antag. Gli luciferase reporter. inhibition, % at 5 µM. 40% of 2,500 active;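 active = mean inhibition at 5 µM reaching about 45%, limit read from the data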;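 note: plate controls were DMSO-treated cells for no effect and wells lacking cells for full effect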
Gli cytotox: cytotoxicity in Sufu-KO-LIGHT cells, confirmation, cytotoxicity control for Gli-SUFU antagonist project, cell-based, ATP luminescence, single concentration; AID 651994, 2013; cytotoxicity, % at 5 µM; shares compounds with Gli-Sufu antag; 32% of 2,500 active;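 active = mean cytotoxicity at 5 µM above about 25%, limit read from the data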;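 note: cells exposed to compound overnight for roughly 16 to 18 hours; plate controls were DMSO wells with cells for no effect and medium without cells for full effect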
Wnt3a cs: Wnt3a reporter signal inhibition, confirmation, counter-screen for Gli-SUFU antagonist project, Wnt-LIGHT cells, luminescence, single concentration. shares compounds with Gli-Sufu antag. Wnt3a-driven luciferase reporter. inhibition, % at 6.25 µM. 20% of 2,500 active. AID 651995, 2013;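 active = mean inhibition above about 25%, limit read from the data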
An asterisk follows results filed as active; . = no result shown.

SMILES	NR2F2 inh	Cardio protect	TAG inh	Jurkat NFkB inh	697 NFkB inh	Gli-Sufu antag	Gli-Sufu confirm	Gli cytotox	Wnt3a cs
COc1ccc(/C=N/NC(=S)Nc2ccccc2[N+](=O)[O-])cc1O	30.6	-1.4	.	.	.	23.9	.	.	.
O=C(NCCc1ccccc1)C1CCC(CNS(=O)(=O)c2ccccc2)CC1 (stereo not drawn)	-5.6	-4.2	.	0.8	18.4	50.1	9.9	-6.7	-18.4
O=C(C1CCN(c2nc(-c3ccc(Br)cc3)cs2)CC1)N1CCNCC1	-31.3	.	.	.	.	.	.	.	.
COC(=O)CSc1nnc(-c2ccc(NS(=O)(=O)c3ccc(C(C)(C)C)cc3)cc2)o1	9.0	.	.	.	.	.	.	.	.
C/C(=N/NC(=O)CN1CCN(Cc2ccccc2Cl)CC1)c1cccc(O)c1	13.7	.	.	.	.	.	.	.	.
O=S(=O)(NCCc1ccccc1)c1ccc(-n2cnnn2)cc1	-3.1	-5.3	.	28.9	12.7	53.6	16.6	1.3	-4.4
CCc1cc(C(=O)NC2CCCN(Cc3ccccc3F)C2)n(C)n1 (stereo not drawn)	35.2	-14.3	.	30.4	-31.6	65.4*	45.0	14.7	5.2
COC1=C[C@H](C(=O)NCc2ccccn2)[C@H](C)[C@@H](c2ccccc2)CC1=O	-4.0	.	.	.	.	.	.	.	.
C=CCn1c(COc2ccc(Cl)cc2)nnc1SCC(=O)N/N=C/c1cccc(O)c1	9.0	-15.2	-11.5	-4.4	19.0	0.7	.	.	.
COC(=O)c1ccc(NC(=O)Cn2c(-c3nonc3N)nc3ccccc32)cc1	-21.0	18.2	5.4	6.8	18.3	-8.3	.	.	.
O=C(Nc1c(C(=O)C2CC2)oc2ccccc12)c1ccc(Cl)cc1	6.5	2.3	.	-11.9	-7.9	86.3*	15.2	11.6	-17.6
CCOC(=O)Cn1cc(CN2CCS(=O)(=O)N(Cc3ccccc3)C(C(=O)OC)C2)nn1 (stereo not drawn)	10.3	.	.	.	.	.	.	.	.
NNC(=O)c1cc2ccccc2cc1O	27.2	64.8*	2.6	-21.2	-13.0	60.7*	72.0*	6.3	83.5*
CCC(CO)Nc1cccc2c1S(=O)(=O)N(Cc1cn(Cc3ccc(Cl)cc3)nn1)Cc1ccccc1O2 (stereo not drawn)	-12.5	.	.	.	.	.	.	.	.
COc1ccc(NC(=O)/C(C#N)=C\c2cc(C)n(-c3ccc4c(c3)OCO4)c2C)cc1	-14.9	-3.4	2.9	46.1	-53.9	64.1*	56.1*	56.1*	-65.2
C[C@H]1[C@@H](OC(=O)N2CCCC2)CC[C@@]23CCCN2C(=O)CCC[C@@H]13	-0.3	.	.	.	.	.	.	.	.
CCOc1ccc2[nH]c(=O)c(CN(Cc3ccco3)C(=O)c3ccc(Br)cc3)cc2c1	9.9	-5.4	-4.8	.	.	5.6	.	.	.
COc1ccccc1CCn1cnc(-c2cccc(Br)c2)c1CC(C)C	11.0	.	.	.	.	.	.	.	.
Cc1ccc(C(=O)NC(=S)/C=C2\N(C)c3ccccc3C2(C)C)cc1	6.9	-31.8	-47.9	41.4	-3.8	77.4*	26.8	11.9	-9.9
COc1ccc(Cc2nnc(N/N=C/c3ccc(O)cc3)[nH]c2=O)cc1OC	17.2	48.1	.	14.8	-53.1	82.0*	84.8*	28.7*	73.3*
CCNC(=O)N(C)[C@H]1C[C@H]2c3[nH]c4cccc(-c5ccc6c(c5)OCO6)c4c3CCN2C[C@H]1[C@H](C)O	0.7	.	.	.	.	.	.	.	.
Cc1ccc(S(=O)(=O)N2CCCC2C(c2ccccc2O)c2cn(C)c3ccccc23)cc1 (stereo not drawn)	5.8	.	.	.	.	.	.	.	.
COc1ccc2[nH]c(=O)c(CN(Cc3ccco3)C(=O)c3ccccc3)cc2c1	-13.0	-2.4	-11.2	7.8	6.0	95.0*	26.1	2.5	-14.7
C=CCNC1=C(Cl)C(=O)c2ccccc2C1=O	-17.5	-11.5	.	-12.5	-19.2	55.7*	30.2	5.2	78.7*
CC(=O)Nc1cccc(C(=O)Nc2cccc3ncccc23)c1	8.6	-1.7	.	11.2	17.7	85.7*	17.7	5.2	22.5
SMILES	NR2F2 inh	Cardio protect	TAG inh	Jurkat NFkB inh	697 NFkB inh	Gli-Sufu antag	Gli-Sufu confirm	Gli cytotox	Wnt3a cs
CC[n+]1c(/C=C/Nc2ccccc2)sc2ccccc21	18.8	-31.1	-54.7	-5.2	16.4	68.5*	81.3*	37.4*	29.8*
Cc1csc(NC(=O)CSc2nnc(-c3ccc(Cl)cc3)n2N)n1	-7.3	2.5	.	-2.9	14.4	-1.7	.	.	.
Cn1nc(CC(=O)NCc2ccc(C(F)(F)F)cc2)c2ccccc2c1=O	23.4	-16.6	-5.0	29.7	-27.9	55.1*	52.4*	25.1*	16.6
CN1Cc2nnn(Cc3ccccc3)c2-c2ccccc2S1(=O)=O	1.8	.	.	.	.	.	.	.	.
CCC(C(=O)NCCN1CCN(C)CC1)n1c(C)c2cnn(-c3ccccc3)c(=O)c2c1C (stereo not drawn)	2.8	6.4	20.6	2.1	0.0	94.0*	9.7	23.7	-9.2
C=CCOc1ccc(CNc2ccc3[nH]c(=O)[nH]c3c2)cc1OCC	-5.7	-2.8	-6.2	4.3	2.8	.	.	.	.
O=C(c1ccc(F)cc1)C1CCN(C(=S)NCC2CCCO2)CC1 (stereo not drawn)	-5.0	-10.0	0.7	9.4	-7.8	62.6*	13.0	9.9	9.8
COc1cnc(SCC(=O)O)[nH]c1=O	-8.0	-7.2	1.0	0.2	3.7	61.8*	13.8	6.6	12.3
CC(=O)N1c2ccccc2C(C)=NCC1C(=O)NC1CCCCC1 (stereo not drawn)	2.8	.	.	.	.	.	.	.	.
CCOC(=O)Cc1nc(N2CCN(C(=O)C3CCCO3)CC2)c2c(C)c(C(=O)OCC)sc2n1 (stereo not drawn)	9.0	.	.	.	.	.	.	.	.
COc1ccccc1NC(=O)c1ccc(S(=O)(=O)N2CCCC2)cc1	4.3	-11.3	4.0	13.2	14.6	-5.2	.	.	.
O=C(c1ccc(Cl)cc1)N1CCN(c2ccnc3cc(Cl)ccc23)CC1	23.4	-10.5	-16.3	.	.	66.7*	68.6*	18.4	4.3
CCOC(=O)Cn1cc(CN2CCS(=O)(=O)N(Cc3ccc(Cl)cc3)C(C(=O)OC)C2)nn1 (stereo not drawn)	0.0	.	.	.	.	.	.	.	.
C[C@H]1COc2cccc(F)c2S(=O)(=O)N1C	-16.0	.	.	.	.	.	.	.	.
Cc1cc[n+](C(C)C(=O)c2ccc(-c3ccccc3)cc2)cc1 (stereo not drawn)	34.6	-21.8	-15.0	45.4	15.3	81.7*	74.8*	26.5*	-11.9
O=C(NCCc1ccccc1)OCc1cn(Cc2ccc(Cl)cc2)nn1	-33.7	.	.	.	.	.	.	.	.
